Common to all, as to test: DAPPL (digital affinity profiling via proximity ligation, sequencing); 10 mM Tris-HCl pH 7.5, 50 mM NaCl, 1 mM DTT, 4% glycerol, room temperature, 30 min; GST-TFs on glutathione beads, 16-mer random dsDNA library, 0.1% formaldehyde crosslink after washing; high values mean tight binding
One assay addresses T1, FEV (Homo sapiens, UniProt Q99581 1-238).
T1 sequence: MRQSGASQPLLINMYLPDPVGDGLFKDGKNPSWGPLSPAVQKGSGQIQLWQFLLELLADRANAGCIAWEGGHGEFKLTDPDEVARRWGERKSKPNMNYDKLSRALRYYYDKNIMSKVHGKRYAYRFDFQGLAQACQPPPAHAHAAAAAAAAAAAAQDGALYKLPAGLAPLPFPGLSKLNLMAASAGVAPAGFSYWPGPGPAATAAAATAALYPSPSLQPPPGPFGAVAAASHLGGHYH
The note with it: protein: recombinant; tags: N-terminal GST; dsDNA, one strand shown. A digest of the protocol: (§1)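 Binding signal is each hexamer's read frequency for a factor divided by its frequency in the tag-only sample. The factors were GST-fused human transcription factors from yeast, captured on glutathione beads, DNA-barcoded and pooled with that sample. Pools were incubated with 200 nmole of a random double-stranded 16-mer DNA library in Tris/NaCl/DTT/glycerol buffer at room temperature for 30 min, then washed, crosslinked with 0.1% formaldehyde, proximity-ligated with BsaI/T4 ligase (1 h, 37 °C), PCR-amplified and sequenced on an Illumina NextSeq500.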

The next assay deals with ETV5 (Homo sapiens, UniProt P41161 1-510). As to conditions: protein: recombinant; tags: N-terminal GST; dsDNA, one strand shown. Put shortly: as §1
ETV5, sequence (P41161 whole entry): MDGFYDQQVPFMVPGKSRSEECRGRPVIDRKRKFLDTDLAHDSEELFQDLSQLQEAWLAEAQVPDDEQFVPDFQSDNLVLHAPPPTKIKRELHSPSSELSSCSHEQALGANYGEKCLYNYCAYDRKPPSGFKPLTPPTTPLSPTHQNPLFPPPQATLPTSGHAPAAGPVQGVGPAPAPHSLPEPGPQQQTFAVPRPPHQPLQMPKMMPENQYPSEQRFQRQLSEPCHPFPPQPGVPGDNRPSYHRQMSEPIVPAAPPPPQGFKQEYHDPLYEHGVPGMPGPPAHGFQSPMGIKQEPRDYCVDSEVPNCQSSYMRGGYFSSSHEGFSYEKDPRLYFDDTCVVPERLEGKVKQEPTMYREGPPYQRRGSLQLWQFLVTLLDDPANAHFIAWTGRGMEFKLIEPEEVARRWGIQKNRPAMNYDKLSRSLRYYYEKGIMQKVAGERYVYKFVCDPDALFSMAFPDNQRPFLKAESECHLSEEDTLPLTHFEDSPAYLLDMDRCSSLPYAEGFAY
A further assay concerns the target HSF1 (Homo sapiens, UniProt Q00613 1-529). The note with it: protein: recombinant; tags: N-terminal GST; chain copies: 3; dsDNA, one strand shown. Put shortly: as §1
Another assay has as its target T2, SPIC (Homo sapiens, UniProt Q8N5J4 1-248).
T2 sequence: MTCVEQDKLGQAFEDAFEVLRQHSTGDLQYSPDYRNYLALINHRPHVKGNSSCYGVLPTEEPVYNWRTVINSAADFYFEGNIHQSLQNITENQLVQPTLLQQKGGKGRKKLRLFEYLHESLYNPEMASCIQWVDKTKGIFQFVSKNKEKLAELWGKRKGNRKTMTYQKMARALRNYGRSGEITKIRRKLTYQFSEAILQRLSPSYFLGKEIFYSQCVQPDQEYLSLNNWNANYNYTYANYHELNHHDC
The note with it: protein: recombinant; tags: N-terminal GST; dsDNA, one strand shown. Put shortly:
as §1

A further assay has as its target ELF4 (Homo sapiens, UniProt Q99607 1-663). The note with it: protein: recombinant; tags: N-terminal GST; dsDNA, one strand shown. A digest of the protocol:
as §1

In another assay the target is T3, ELK4 (Homo sapiens, UniProt P28324-2 1-405).
T3 sequence: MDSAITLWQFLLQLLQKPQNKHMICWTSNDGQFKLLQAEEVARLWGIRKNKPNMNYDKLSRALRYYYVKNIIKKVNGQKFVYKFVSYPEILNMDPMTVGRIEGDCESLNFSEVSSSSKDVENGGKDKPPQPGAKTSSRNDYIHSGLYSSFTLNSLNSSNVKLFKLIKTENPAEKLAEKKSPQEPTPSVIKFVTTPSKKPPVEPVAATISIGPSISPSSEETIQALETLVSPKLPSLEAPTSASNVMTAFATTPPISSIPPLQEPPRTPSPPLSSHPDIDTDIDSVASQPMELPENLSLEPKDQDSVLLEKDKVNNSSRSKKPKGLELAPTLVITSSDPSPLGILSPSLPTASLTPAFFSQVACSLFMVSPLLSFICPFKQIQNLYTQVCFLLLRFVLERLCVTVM
The note with it: protein: recombinant; tags: N-terminal GST; dsDNA, one strand shown. Put shortly:
as §1

For a further assay, the target named is T4, ETV2 (Homo sapiens, UniProt O00321 1-342).
T4 sequence: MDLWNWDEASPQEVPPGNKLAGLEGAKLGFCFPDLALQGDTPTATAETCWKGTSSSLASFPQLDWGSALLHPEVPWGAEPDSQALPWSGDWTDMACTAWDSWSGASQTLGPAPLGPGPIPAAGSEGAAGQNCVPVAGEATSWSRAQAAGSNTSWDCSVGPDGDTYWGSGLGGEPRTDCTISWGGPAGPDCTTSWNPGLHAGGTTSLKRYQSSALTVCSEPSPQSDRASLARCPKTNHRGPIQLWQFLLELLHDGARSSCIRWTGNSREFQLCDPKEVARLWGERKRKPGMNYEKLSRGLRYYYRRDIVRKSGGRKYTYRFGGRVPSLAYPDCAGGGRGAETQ
The note with it: protein: recombinant; tags: N-terminal GST; dsDNA, one strand shown. Put shortly:
as §1

Another assay deals with T5, ELF3 (Homo sapiens, UniProt P78545 1-371).
T5 sequence: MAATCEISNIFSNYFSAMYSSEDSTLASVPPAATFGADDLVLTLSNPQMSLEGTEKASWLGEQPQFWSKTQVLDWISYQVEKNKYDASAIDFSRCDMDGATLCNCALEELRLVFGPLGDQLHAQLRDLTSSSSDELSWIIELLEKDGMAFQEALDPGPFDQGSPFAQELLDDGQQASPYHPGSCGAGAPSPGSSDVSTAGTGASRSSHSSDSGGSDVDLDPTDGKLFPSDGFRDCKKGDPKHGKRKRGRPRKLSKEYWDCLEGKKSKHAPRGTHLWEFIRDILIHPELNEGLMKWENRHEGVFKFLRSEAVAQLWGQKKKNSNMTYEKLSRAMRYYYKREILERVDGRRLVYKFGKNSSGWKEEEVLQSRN
The note with it: protein: recombinant; tags: N-terminal GST; dsDNA, one strand shown. Put shortly: as §1

The next assay deals with CRX (Homo sapiens, UniProt O43186 1-299). As to conditions: protein: recombinant; tags: N-terminal GST; dsDNA, one strand shown. A digest of the protocol:
as §1

The next assay has as its target ETV1 (Homo sapiens, UniProt P50549 1-477). As to conditions: protein: recombinant; tags: N-terminal GST; dsDNA, one strand shown. Put shortly:
as §1

For the next assay, the target named is T6, ERF (Homo sapiens, UniProt P50548 1-548).
T6 sequence: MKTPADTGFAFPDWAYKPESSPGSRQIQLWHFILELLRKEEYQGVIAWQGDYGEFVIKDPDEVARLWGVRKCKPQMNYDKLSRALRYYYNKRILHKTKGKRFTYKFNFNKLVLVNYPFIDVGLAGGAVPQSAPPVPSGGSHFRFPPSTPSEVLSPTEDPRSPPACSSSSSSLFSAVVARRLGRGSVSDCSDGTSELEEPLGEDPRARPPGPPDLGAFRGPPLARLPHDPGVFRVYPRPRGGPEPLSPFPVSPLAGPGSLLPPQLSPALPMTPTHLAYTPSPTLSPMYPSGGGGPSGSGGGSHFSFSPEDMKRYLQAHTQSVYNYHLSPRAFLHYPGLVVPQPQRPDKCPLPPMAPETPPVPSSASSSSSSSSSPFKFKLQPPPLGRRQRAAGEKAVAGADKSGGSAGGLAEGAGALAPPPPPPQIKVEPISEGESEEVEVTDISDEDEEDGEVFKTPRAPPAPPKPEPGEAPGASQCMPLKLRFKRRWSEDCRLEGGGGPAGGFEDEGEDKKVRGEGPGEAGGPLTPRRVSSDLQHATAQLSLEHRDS
The note with it: protein: recombinant; tags: N-terminal GST; dsDNA, one strand shown. A digest of the protocol:
as §1

Another assay concerns the target T7, ETV3L (Homo sapiens, UniProt Q6ZN32 1-361).
T7 sequence: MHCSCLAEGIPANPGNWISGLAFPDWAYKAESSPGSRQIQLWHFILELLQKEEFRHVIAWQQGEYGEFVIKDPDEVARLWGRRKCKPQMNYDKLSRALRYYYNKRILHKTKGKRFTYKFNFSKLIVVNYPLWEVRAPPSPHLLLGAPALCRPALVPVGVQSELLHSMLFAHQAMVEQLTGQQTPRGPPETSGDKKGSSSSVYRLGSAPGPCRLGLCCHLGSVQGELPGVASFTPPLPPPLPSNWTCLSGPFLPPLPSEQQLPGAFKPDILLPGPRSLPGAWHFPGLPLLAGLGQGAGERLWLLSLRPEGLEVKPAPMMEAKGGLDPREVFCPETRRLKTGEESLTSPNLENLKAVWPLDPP
The note with it: protein: recombinant; tags: N-terminal GST; dsDNA, one strand shown. Put shortly:
as §1

Another assay addresses T8, ETS2 (Homo sapiens, UniProt P15036 1-469).
T8 sequence: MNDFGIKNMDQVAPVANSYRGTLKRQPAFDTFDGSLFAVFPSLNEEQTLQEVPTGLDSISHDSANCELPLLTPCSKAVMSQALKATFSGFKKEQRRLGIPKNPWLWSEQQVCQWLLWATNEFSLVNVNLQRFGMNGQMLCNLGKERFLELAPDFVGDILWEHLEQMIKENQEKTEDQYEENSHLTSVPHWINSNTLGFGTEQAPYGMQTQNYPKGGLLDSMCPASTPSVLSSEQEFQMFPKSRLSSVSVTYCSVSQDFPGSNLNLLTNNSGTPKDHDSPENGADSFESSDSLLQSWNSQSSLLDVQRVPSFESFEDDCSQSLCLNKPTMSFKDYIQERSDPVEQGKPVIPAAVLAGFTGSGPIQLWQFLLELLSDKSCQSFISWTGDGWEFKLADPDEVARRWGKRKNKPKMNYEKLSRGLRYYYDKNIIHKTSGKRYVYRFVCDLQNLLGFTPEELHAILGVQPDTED
The note with it: protein: recombinant; tags: N-terminal GST; dsDNA, one strand shown. Put shortly: as §1

The next assay concerns the target T9, SPDEF (Homo sapiens, UniProt O95238 1-335).
T9 sequence: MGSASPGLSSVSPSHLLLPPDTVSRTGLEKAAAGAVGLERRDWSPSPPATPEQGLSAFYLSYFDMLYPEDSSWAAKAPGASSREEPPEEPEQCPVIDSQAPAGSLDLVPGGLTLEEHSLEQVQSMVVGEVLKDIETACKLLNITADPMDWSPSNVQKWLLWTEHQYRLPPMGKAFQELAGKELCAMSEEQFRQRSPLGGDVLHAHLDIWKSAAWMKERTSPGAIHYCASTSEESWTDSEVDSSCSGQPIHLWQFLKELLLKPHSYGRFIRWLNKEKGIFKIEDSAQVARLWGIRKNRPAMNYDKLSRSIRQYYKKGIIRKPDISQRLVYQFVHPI
As to conditions: protein: recombinant; tags: N-terminal GST; dsDNA, one strand shown. Put shortly: as §1

In another assay the target is T10, ETV7 (Homo sapiens, UniProt Q9Y603 1-341).
T10 sequence: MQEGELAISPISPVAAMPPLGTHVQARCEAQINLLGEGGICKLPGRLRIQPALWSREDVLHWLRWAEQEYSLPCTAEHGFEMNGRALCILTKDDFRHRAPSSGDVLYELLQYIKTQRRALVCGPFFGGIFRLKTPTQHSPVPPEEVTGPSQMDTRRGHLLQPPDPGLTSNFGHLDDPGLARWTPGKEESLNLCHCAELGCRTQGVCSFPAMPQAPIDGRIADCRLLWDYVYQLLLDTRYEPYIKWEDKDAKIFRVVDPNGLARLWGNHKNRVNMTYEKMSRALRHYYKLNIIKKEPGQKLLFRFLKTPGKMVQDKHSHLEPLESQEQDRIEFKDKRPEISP
As to conditions: protein: recombinant; tags: N-terminal GST; dsDNA, one strand shown. Put shortly: as §1

For a further assay, the target named is T11, ELF5 (Homo sapiens, UniProt Q9UKW6-2 1-255).
T11 sequence: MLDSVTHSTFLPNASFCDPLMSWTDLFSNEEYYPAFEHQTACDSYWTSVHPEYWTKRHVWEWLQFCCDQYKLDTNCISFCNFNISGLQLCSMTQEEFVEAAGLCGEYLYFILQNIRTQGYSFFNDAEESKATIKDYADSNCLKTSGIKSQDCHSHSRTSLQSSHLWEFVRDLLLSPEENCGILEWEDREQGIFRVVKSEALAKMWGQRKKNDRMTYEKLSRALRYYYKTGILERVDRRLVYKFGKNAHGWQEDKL
The note with it: protein: recombinant; tags: N-terminal GST; dsDNA, one strand shown. A digest of the protocol:
as §1

For a further assay, the target named is T12, ETV3 (Homo sapiens, UniProt P41162-2 1-143).
T12 sequence: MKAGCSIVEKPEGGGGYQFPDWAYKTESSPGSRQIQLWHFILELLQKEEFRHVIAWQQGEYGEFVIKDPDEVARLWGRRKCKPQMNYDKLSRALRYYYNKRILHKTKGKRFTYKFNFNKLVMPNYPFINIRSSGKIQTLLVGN
As to conditions: protein: recombinant; tags: N-terminal GST; dsDNA, one strand shown. Put shortly: as §1

The next assay deals with ETV6 (Homo sapiens, UniProt P41212 1-452). As to conditions: protein: recombinant; tags: N-terminal GST; dsDNA, one strand shown. A digest of the protocol:
as §1

ETV1, sequence (P50549 whole entry): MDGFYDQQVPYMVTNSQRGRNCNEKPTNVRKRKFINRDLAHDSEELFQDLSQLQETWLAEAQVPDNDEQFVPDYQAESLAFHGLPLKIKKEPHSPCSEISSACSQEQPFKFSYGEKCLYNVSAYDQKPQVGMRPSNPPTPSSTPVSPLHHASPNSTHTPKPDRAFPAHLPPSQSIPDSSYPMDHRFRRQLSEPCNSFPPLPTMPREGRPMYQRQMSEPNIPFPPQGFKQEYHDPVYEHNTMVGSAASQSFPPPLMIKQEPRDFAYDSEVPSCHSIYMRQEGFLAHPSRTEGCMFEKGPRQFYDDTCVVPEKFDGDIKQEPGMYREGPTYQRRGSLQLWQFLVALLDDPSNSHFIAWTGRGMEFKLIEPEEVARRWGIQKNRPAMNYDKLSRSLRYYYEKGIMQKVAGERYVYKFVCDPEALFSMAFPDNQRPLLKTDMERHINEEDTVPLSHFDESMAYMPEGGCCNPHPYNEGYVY
ELF4, sequence (Q99607 whole entry): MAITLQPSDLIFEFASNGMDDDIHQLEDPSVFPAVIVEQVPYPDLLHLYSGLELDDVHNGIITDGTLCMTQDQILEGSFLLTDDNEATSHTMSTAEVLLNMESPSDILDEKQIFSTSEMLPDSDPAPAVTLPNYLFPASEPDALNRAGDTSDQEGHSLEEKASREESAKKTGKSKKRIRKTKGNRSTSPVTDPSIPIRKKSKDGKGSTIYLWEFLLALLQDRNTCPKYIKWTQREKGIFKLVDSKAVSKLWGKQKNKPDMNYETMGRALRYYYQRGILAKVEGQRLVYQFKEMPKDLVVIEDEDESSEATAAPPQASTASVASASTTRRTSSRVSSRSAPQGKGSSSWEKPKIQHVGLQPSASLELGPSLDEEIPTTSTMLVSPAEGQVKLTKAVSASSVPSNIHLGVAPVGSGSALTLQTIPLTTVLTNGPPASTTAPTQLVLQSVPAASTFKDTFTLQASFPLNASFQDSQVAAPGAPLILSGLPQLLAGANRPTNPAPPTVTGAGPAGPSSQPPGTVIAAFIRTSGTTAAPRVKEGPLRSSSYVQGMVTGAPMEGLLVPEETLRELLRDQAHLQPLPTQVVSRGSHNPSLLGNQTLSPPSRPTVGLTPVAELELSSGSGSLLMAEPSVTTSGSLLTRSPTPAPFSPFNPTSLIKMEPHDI
HSF1, sequence (Q00613 whole entry): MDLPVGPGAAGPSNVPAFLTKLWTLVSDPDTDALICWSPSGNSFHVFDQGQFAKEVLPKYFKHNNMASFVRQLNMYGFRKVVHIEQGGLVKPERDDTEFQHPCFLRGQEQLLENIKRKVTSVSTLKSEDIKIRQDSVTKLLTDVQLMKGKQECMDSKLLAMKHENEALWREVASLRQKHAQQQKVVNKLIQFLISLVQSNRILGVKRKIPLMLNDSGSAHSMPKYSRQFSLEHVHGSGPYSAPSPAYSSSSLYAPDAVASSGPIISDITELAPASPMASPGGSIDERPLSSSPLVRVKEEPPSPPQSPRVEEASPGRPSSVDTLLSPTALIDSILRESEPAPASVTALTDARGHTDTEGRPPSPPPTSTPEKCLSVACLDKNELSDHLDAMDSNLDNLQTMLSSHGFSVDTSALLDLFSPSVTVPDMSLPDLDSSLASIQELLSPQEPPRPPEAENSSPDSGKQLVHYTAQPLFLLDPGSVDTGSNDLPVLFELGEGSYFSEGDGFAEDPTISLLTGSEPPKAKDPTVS
ETV6, sequence (P41212 whole entry): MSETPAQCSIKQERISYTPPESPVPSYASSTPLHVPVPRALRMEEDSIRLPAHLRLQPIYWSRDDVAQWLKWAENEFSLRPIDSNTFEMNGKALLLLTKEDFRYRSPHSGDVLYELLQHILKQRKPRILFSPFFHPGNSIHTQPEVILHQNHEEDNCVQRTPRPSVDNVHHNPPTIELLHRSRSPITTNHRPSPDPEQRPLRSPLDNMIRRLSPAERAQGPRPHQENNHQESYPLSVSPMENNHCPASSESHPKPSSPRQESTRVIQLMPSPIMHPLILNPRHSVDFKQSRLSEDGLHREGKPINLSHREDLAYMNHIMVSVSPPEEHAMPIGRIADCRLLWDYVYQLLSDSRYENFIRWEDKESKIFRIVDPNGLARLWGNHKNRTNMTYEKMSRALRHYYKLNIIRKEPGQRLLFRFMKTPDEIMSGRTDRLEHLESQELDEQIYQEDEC
CRX, sequence (O43186 whole entry): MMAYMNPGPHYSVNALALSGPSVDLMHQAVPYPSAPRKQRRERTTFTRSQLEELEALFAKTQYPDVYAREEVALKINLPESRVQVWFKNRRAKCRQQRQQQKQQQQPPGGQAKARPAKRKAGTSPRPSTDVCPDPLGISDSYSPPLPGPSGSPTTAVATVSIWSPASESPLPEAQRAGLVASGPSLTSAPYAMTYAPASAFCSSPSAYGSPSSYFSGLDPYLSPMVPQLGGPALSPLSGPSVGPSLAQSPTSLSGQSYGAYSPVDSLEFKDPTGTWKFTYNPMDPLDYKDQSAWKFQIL

Turning to CCGATT, the binding signal is 1.37 fold enrichment (6-mer frequency, TF over GST control) with FEV; 1.34 fold enrichment (6-mer frequency, TF over GST control) in the assay with ETV5; 1.94 fold enrichment (6-mer frequency, TF over GST control) in the assay with HSF1; 1.18 fold enrichment (6-mer frequency, TF over GST control) with SPIC; 1.41 fold enrichment (6-mer frequency, TF over GST control) with ELF4; 1.37 fold enrichment (6-mer frequency, TF over GST control) in the assay with ELK4. Besides, the binding signal is 1.27 fold enrichment (6-mer frequency, TF over GST control) with ETV2; 1.17 fold enrichment (6-mer frequency, TF over GST control) with ELF3; 2.69 fold enrichment (6-mer frequency, TF over GST control) with CRX; 1.35 fold enrichment (6-mer frequency, TF over GST control) with ETV1; 1.28 fold enrichment (6-mer frequency, TF over GST control) with ERF; 1.43 fold enrichment (6-mer frequency, TF over GST control) with ETV3L. Further, the binding signal in the assay with ETS2 was 1.39 fold enrichment (6-mer frequency, TF over GST control); with SPDEF, 1.32 fold enrichment (6-mer frequency, TF over GST control); in the assay with ETV7, 1.31 fold enrichment (6-mer frequency, TF over GST control); in the assay with ELF5, 1.39 fold enrichment (6-mer frequency, TF over GST control); with ETV3, 1.38 fold enrichment (6-mer frequency, TF over GST control); with ETV6, 1.52 fold enrichment (6-mer frequency, TF over GST control).

For the origin of these results see article PMC7862700, “An all-to-all approach to the identification of sequence-specific readers for epigenetic DNA modifications on cytosine”.
